# This is a sample that favours compounds with a hit; in the whole collection about 21% have one here.
# CYP2C9 activ – CYP2C9 (human) activation. activation factor at 5 µM. 96,000 compounds, 1.4% hits. recombinant CYP2C9, luciferin-H conversion, luminescence; hits give high values; factor 1 = untreated enzyme, 0 = blocked. AID 1024;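 active means activation factor of 2 or more for CYP2C9 at a 5 µM dose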;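 further: 0 = sulfaphenazole-blocked wells and 1 = vehicle-only wells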
# Target sequence (P11712 whole entry, looked up): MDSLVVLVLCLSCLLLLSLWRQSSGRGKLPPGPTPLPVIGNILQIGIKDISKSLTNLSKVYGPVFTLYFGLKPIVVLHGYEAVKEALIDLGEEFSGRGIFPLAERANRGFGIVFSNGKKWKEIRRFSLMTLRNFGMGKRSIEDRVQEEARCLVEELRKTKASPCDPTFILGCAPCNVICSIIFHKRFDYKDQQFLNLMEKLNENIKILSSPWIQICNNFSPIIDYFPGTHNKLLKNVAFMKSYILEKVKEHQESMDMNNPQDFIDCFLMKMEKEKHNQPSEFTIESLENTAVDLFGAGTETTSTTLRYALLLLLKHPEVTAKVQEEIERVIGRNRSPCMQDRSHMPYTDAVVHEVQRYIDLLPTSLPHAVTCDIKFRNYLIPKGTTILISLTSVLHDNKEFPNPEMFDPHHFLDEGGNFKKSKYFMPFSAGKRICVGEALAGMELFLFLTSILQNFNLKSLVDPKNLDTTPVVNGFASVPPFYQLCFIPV
# MRP reversal – MRP-mediated drug resistance reversal | AID 602 | differential viability (reversal), % at 10 µM | H69AR cells + 2 uM doxorubicin, CellTiter-Glo, 72 h | 85,000 compounds, 0.04% hits;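 active means viability drop by adding the cancer drug above about 55%, with treated viability meeting a 40% cutoff, limit read from the data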;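 further: viability without doxorubicin minus viability with 2 µM doxorubicin for each compound; larger differential means the compound sensitizes cells more to doxorubicin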
# CYP2C9 inh – inhibitors of human CYP2C9 | P11712 | CYP2C9 Supersomes, luciferin-H conversion, luminescence | inhibition, % at 5 µM | 96,000 compounds, 20% hits;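 active means blocking of liver enzyme CYP2C9 beyond about 50% at 5 µM, limit read from the data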
# CYP2C19 inhib – inhibitors of human CYP2C19 | CYP2C19 Supersomes, luciferin-H EGE luminescence, 30 min | inhibition, % at 5 µM | 96,000 compounds, 21% hits | AID 778;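 active means CYP2C19 inhibition above a set limit at 5 µM in the primary screen, cut at about 50% in these data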;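 further: plate controls were negative control wells for no effect and 2.5 mM tranylcypromine positive control for full effect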
# CYP2C19 act – activators of human cytochrome P450 2C19. recombinant CYP2C19, luciferin-H EGE luminescence; hits give high values; 0 = fully inhibited enzyme, 1 = untreated enzyme. activation factor at 5 µM. 96,000 tested, under 10 active;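 active means activation factor of at least 2 at 5 µM in the primary screen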;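 further: 0 = wells with 2.5 mM tranylcypromine and 1 = vehicle-only wells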
# MRP1 act – activators of MRP-1 | 140,000 compounds, 0.61% hits | viability increase, % at 10 µM | AID 799 | H69AR cells + doxorubicin, viability rescue, CellTiter-Glo;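 active means viability gain under doxorubicin at or above a set limit, the compound median plus 3 SD, cut at about 4.7% in these data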;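 further: MRP-1 overexpressing cells given doxorubicin 25 µM after compound pretreatment; 18-22 h compound pretreatment then 72 h with doxorubicin before readout; 0% = doxorubicin-only wells and 100% = vehicle-treated cells without doxorubicin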
# * marks the source's active call; other numbers are inactive results; . = no result shown.
SMILES,CYP2C9 activ,MRP reversal,CYP2C9 inh,CYP2C19 inhib,CYP2C19 act,MRP1 act
N#Cc1c(SCC(=O)Nc2ccccc2)nsc1SCC(=O)Nc1ccccc1,.,.,.,.,.,-2
CCCOc1cc(C)c(S(=O)(=O)NC2CC(C)(C)NC(C)(C)C2)cc1C,.,.,.,.,.,-4
Cc1noc(C)c1COC(=O)CCc1nc2ccccc2s1,0.5,-8,48,59*,0.4,1
CCOC(=O)c1c2ccc(OCC(=O)N/N=C/c3ccc(Cl)cc3)cc2n2ccccc12,0.6,.,39,9,0.9,-5
CCOC(=O)c1sc(NC(=O)c2cc(-c3ccc(C)cc3)nc3ccccc23)c(C#N)c1C,0.6,.,42,15,0.9,-5
COc1ccc(CCNC(=O)COc2ccc(S(=O)(=O)N3CCOCC3)cc2)cc1,0.7,4,34,24,0.8,0
COCCCn1c(SCC(=O)n2c(C)c(C)c3ccccc32)nnc1-c1ccoc1C,1.4,-15,-38,89*,0.1,-4
COc1ccc(S(=O)(=O)Nc2cc(OC)c(NC(=O)c3ccco3)cc2OC)cc1,0.1,0,94*,57*,0.4,-1
CCCc1nn(-c2cc(Cl)ccc2OC)c2c1C(=O)CCC2,0.6,-17,42,59*,0.4,-2
CNC[C@H](O)c1ccc(O)c(O)c1,.,.,.,.,.,7.1*
O=C(CCNS(=O)(=O)c1ccc(Br)s1)Nc1ccc(Cl)cc1,2*,0,-100,42,0.6,-1
CCCC(c1nnnn1Cc1ccco1)N1CCN(C(=O)c2ccco2)CC1 (stereo unspecified),0.8,5,19,30,0.7,-4
CCc1cccc2c(/C=N/NC(=O)c3cccc(S(=O)(=O)Nc4ccccc4Cl)c3)c[nH]c12,.,.,.,.,.,-1
CCOc1ccc(NC(=O)C2CCC(N3C(=O)C4CC=CCC4C3=O)CC2)cc1 (stereo unspecified),0.5,-13,52*,52*,0.5,-2
CC(=O)N1C(=O)CC(C)N(C(C)=O)c2ccc([N+](=O)[O-])cc21 (stereo unspecified),.,.,.,.,.,1
CCN(CC(=O)NC(=O)NCc1ccco1)Cc1nc2ccccc2c(=O)[nH]1,0.6,7,45,68*,0.3,-2
O=C(OCc1cc2ccccc2[nH]c1=O)c1ccccc1,0.6,9,44,59*,0.4,1
COc1ccc(CCNC(=O)Cn2nnc(-c3cccs3)n2)cc1OC,0.4,-15,56*,20,0.8,-1
COC(=O)c1cc(F)c(-n2cncn2)c(F)c1,0.9,.,9,70*,0.3,-1
O=C(CSc1cn(Cc2ccccc2)c2ccccc12)NCc1ccc(F)cc1,.,.,.,.,.,-2
CCC(O)CNC(=O)NC(=C(Cl)Cl)c1ccc(C)c(F)c1 (stereo unspecified),.,.,.,.,.,-4
COc1ccc([N+](=O)[O-])cc1NC(=O)C(C)c1ccccc1 (stereo unspecified),.,.,.,.,.,-1
O=C1c2ccccc2C(=O)C1Cc1cccc2ccccc12,0.3,-15,66*,31,0.7,-2
Cc1ccc(N(CC(=O)N2CCN(C3CCCCC3)CC2)S(=O)(=O)c2cccnc2)cc1,0.3,-22,74*,31,0.7,-1
CSc1ccc(N2C(=O)NC3(CCCCC3)C2=O)cc1,1.1,7,-8,70*,0.3,0
SMILES,CYP2C9 activ,MRP reversal,CYP2C9 inh,CYP2C19 inhib,CYP2C19 act,MRP1 act
CC(C)c1ccc(NC(=O)c2cc(S(=O)(=O)NCC3COc4ccccc4O3)ccc2F)cc1 (stereo unspecified),.,.,.,.,.,-5
O=S(=O)(c1ccc(F)c(F)c1)N1CCN(Cc2ccc3c(c2)OCO3)CC1,0.6,22,43,19,0.8,-4
CC(NC(=O)C1CCN(S(=O)(=O)c2cnc[nH]2)CC1)c1ccccc1 (stereo unspecified),.,.,.,.,.,-2
Cc1ccc(/C=N/N2CCN(c3ccncc3S(=O)(=O)N3CCCCC3)CC2)cc1,0.9,.,10,-2,1,2
Cn1c(SCc2nc3ccccc3[nH]2)nnc1-c1cccs1,0.8,-8,20,78*,0.2,0
O=[N+]([O-])c1ccc(COc2ccc(-c3[nH]ncc3-c3ccc(Cl)cc3)c(O)c2)cc1,.,.,.,.,.,-2
Cc1sc(N/N=C/c2cccs2)nc1-c1ccccc1,.,.,.,.,.,-2
COc1cc(S(=O)(=O)N2CCC(O)(c3cccc(C(F)(F)F)c3)CC2)ccc1-n1cnnn1,0.4,23,64*,32,0.7,-2
Cc1nn(CCc2nc(-c3ccco3)cs2)c2[nH]c(=O)cc(C(F)(F)F)c12,0.3,-11,71*,56*,0.4,-2
COc1ccc(OC)c(-c2csc(NC(=O)C3c4ccccc4Oc4ccccc43)n2)c1,.,.,.,.,.,9.4*
COc1ccc(CCN(Cc2cccs2)S(=O)(=O)c2ccc(-n3cnnn3)c(OC)c2)cc1OC,0.4,.,55*,50*,0.5,-1
Cc1ccn2c(-c3n[nH]c(=S)n3C)c(C)nc2c1,.,.,.,.,.,-1
CC(C)(C)c1csc(NC(=O)CSc2nc3ccccc3c(=O)[nH]2)n1,0.1,9,94*,67*,0.3,-3
Cc1cc(C)c(C#N)c(SC2CCCCC2=O)n1 (stereo unspecified),1.2,3,-18,61*,0.4,0
CCOC(=O)c1ccc(NC(=O)COC)cc1,0.8,-6,16,23,0.8,0
COc1cc(CC(=O)OCC(=O)Nc2ncc(Cl)cc2Cl)cc(OC)c1OC,0.5,9,45,67*,0.3,-1
COC(=O)c1c(NC(=O)CC2Nc3ccccc3NC2=O)sc(C)c1C (stereo unspecified),0.7,.,34,22,0.8,-3
COCCn1c(SCC(=O)Nc2ccc(S(=O)(=O)N3CCOCC3)cc2)nc2ccccc21,0.3,-7,66*,16,0.8,-1
CC1CCN(C(=O)Cn2c(=O)n(Cc3ccc4c(c3)OCO4)c(=O)c3ccccc32)CC1,0.5,8,54*,22,0.8,0
CCOC(=O)C1CCN(C(=O)CCc2c(C)nc3c(-c4ccc(F)cc4)c(C)nn3c2C)CC1,0.9,9,12,9,0.9,-3
CC(=O)c1ccc(NCC(=O)N2CCN(c3ccccc3)CC2)cc1,0.8,5,23,58*,0.4,-1
COC(=O)c1cc2ccsc2n1CC(=O)N1CCCc2ccccc21,0.1,1,93*,95*,0.1,-2
Cn1nc(C(=O)Nc2nc3ccccc3[nH]2)c2ccccc2c1=O,.,.,.,.,.,-4
COc1cc(NC(=O)CN2CCCCC2C)c(C)cc1[N+](=O)[O-] (stereo unspecified),.,.,.,.,.,0

# High-throughput results (PubChem BioAssay)
